Results reported in PubChem BioAssay AID686978 (National Center for Advancing Translational Sciences (NCATS), 2013).
The campaign covered roughly 420,000 compounds. About 64,000 (15%) were called active. Inconclusive results (about 27%) are left out. Not all results are given here. A number with no mark means an inactive call. Calls follow the shape of the dose curve; as a rule, active = well fitted inhibition curve with a large enough effect; inconclusive = small, poorly fitted or top-dose-only effect; inactive = flat fitted curve, though single readings scatter.

Assay: qHTS for Inhibitors of human tyrosyl-DNA phosphodiesterase 1 (TDP1): qHTS in cells in absence of CPT; also: nearly all actives have a fitted effect of over 55% in size
Details: DT40 Tdp1-/- hTDP1 cells, no CPT, ATP luminescence, 48 h; activity change, negative = growth inhibition: at 46.2 µM (top of the series)
In short: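 Growth of hTDP1-complemented DT40 Tdp1-knockout cells is measured by ATP luminescence after at least 48 hr compound exposure at 37 °C, with DMSO substituting for the 20 nM CPT used in the parallel screen.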
% is scaled to controls: 0 for no effect and ±100 for the full control effect; potency is read from the fitted curve at half-maximal effect.

Structure (SMILES)	activity change, negative = growth inhibition	Potency
COc1ccc(C2c3c(oc4ccccc4c3=O)C(=O)N2Cc2ccc3c(c2)OCO3)cc1 (configuration not stated)	-15.1%	–
CCCCn1c(=N)c(S(=O)(=O)c2ccccc2)cc2c(=O)n3cccc(C)c3nc21	-17.6%	–
C=CCn1cc(-c2cccc(C(F)(F)F)c2)cc(C#N)c1=O	-9.09%	–
O=C(Cc1ccc(S(=O)(=O)N2CCOCC2)s1)NCCOc1ccccc1F	-16.1%	–
O=C(CCN1C(=O)c2ccccc2C1=O)NNC(=O)c1ccc(Cl)cc1Cl	11.4%	–
O=C1CSC(=S)N1c1ccc(Cl)c(Cl)c1	-2.25%	–
Cc1ccc(S(=O)(=O)N[C@H]2CCC[C@@H]2O)cc1	3.58%	–
O=C(Nc1ccc(C(=O)O)cc1)/C(=C\c1ccccc1)NC(=O)c1ccc(Br)cc1	2.35%	–
O=S(=O)(NCCc1ccccn1)c1cc(Cl)cc(Cl)c1O	12.2%	–
COCCCNC(=O)C1CCN(c2ccc(N3CCOCC3)nn2)CC1	0.0826%	–
COc1ccc(CCNC(=O)CCCCn2c(=O)c3ccccc3n(Cc3ccccc3)c2=O)cc1OC	–	20.6 µM (active)
COc1ccc(CNC(=O)COc2cccnc2[N+](=O)[O-])cc1	20.7%	–
CC1(OC(=O)CCc2ccccc2)C(=O)C=C2C=C(c3ccc(C#N)cc3)N(CCc3ccccn3)C=C2C1=O (configuration not stated)	-15.3%	–
C=CCn1cc(Cl)cc(C(=O)Nc2ccccc2)c1=O	7.08%	–
COc1ccc(S(=O)(=O)Nc2ccc3cn[nH]c3c2)cc1[N+](=O)[O-]	-26.8%	–
CC(=O)Nc1ccc(S(=O)(=O)Nc2cccc(NC(=O)C(C)(C)C)c2)cc1	-25.7%	–

Structure (SMILES)	activity change, negative = growth inhibition	Potency
O=C(c1[nH]ncc1-c1ccc(Cl)cc1)C1CO1 (configuration not stated)	–	4.61 µM (active)
Cc1ccc(S(=O)(=O)N/N=C\c2cc3c(cc2[N+](=O)[O-])OCO3)cc1	–	18.4 µM (active)
O=C(Nc1nnc(CCc2ccccc2)s1)C1CCCO1 (configuration not stated)	-8.27%	–
CN(CC(=O)NNC(=O)CNC(=O)c1ccccc1Cl)S(=O)(=O)c1ccc(Cl)cc1	-14.8%	–
O=C(Nc1ccc2c(c1)OCCO2)C1CCCN(c2ncccn2)C1 (configuration not stated)	-21.7%	–
CCOc1[nH]n(-c2ccc(Cl)cc2)c(=O)c1C=Nc1ccc(O)cc1	–	5.17 µM (active)
CCn1c(SCC(=O)NC2CC2)nnc1-c1ccccn1	15.7%	–
COc1ccc(C(CNC(=O)COc2ccc([N+](=O)[O-])cc2)N2CCCCC2)cc1 (configuration not stated)	-1.85%	–
CCCC12CN3CC(C)(CN(C1)C3c1ccccc1Cl)C2=O (configuration not stated)	-2.7%	–
Cc1ccc(/C=C(\C#N)C(=O)Nc2cccc3ncccc23)o1	–	25.9 µM (active)
O=C(CN1CCN(CC(=O)Nc2ccc3c(c2)OCO3)CC1)Nc1ccc(F)cc1	-22.2%	–
Cc1ccc(NC(=O)c2cc([N+](=O)[O-])ccc2Cl)c(O)c1	-26.4%	–
Cc1cc(C)c(S(=O)(=O)c2ccc(F)cc2C)c(=O)[nH]1	2.94%	–
Cc1ccc(NC(=O)Cn2nnc3sc4c(c3c2=O)CCC(C)C4)cc1 (configuration not stated)	-79.2%	–
COc1ccc(-c2onc(C)c2-c2ccc3c(c2)OCCO3)c(O)c1	–	18.4 µM (active)
Cn1cc(Cl)c(C(=O)NNC(=S)Nc2cccc(Cl)c2)n1	9.94%	–
